# Legend:
# Assay type in all cases: functional
# [1] = system: Plasmodium falciparum; assay: GSK_TCMDC: Inhibition of Plasmodium falciparum 3D7 in whole red blood cells, using parasite LDH activity as an index of growth. Test compounds present at 2uM
# [2] = system: Plasmodium falciparum; assay: GSK_TCMDC: Inhibition of Plasmodium falciparum Dd2 in whole red blood cells, using parasite LDH activity as an index of growth. Test compounds present at 2uM
# [3] = system: HepG2; assay: GSK_TCMDC: Percent inhibition of human HepG2 cell line. Test compounds present at 10uM.
Structure (SMILES),Inhibition [1] [%],Inhibition [2] [%],Inhibition [3] [%]
CC(C)C1C(O)=C(c2ccc3ccccc3c2)C(=O)N1CC1CCCCC1 (centres undefined),84,43,11
Cc1cc(Nc2ccc(Cl)c(Cl)c2)n2nc(C)nc2n1,97,97,6
COc1cccc(C2CCN(CCN3CCC(NC(=O)c4ccc(-c5ccc(C#N)cc5)cc4)CC3)CC2)c1,98,47,28
Cl.Nc1ccc(-c2nc3c(ccc4ccccc43)[nH]2)cc1,84,51,0
Cc1cc(-c2ccc(CNCc3ccc(F)cc3)cc2)ccc1S(=O)(=O)NCCN1CCCC1.O=C(O)C(F)(F)F,100,41,95
Cn1cc(C2CCN(CCCCNC(=O)c3sc(-c4ccc(C(F)(F)F)cc4)nc3CO)CC2)c2ccccc21,95,15,46
COc1ccc(OC)c(NC(=O)CSc2nc(-c3ccccc3Cl)ns2)c1,95,32,0
N#Cc1ccc(N/C(=N\c2ccc(-c3ccccc3)cc2)NCc2cccnc2)c(O)c1,100,46,2
C=CCC1OC(=O)c2cc(OC)cc(OC)c21 (centres undefined),95,100,100
O=C(Nc1ccc(Cn2ncc(N3CCCNCC3)c(Cl)c2=O)cc1)Nc1ccc(-c2ccccc2)cc1.O=C(O)C(F)(F)F,93,51,10
Cc1c(CN2CCCCC2)cccc1OCCCNc1nc(NCCc2ccc(O)cc2)nc(N2CCNCC2)n1.O=C(O)C(F)(F)F,100,23,26
Cc1cc(=O)c2cc(Oc3ccc(OC(F)(F)F)cc3)ccc2[nH]1,86,71,20
Cc1noc(C)c1-c1cccc(CNCc2ccc(-c3ccc(-c4nc5cc(F)ccc5[nH]4)cc3)cc2)c1.O=C(O)C(F)(F)F,100,92,23
O=C(/C=C/c1ccc(C(F)(F)F)cc1)NCCCCCN1CCC(c2c[nH]c3ccccc23)CC1,100,22,96
CCc1ccc(-n2c(=O)c3cccnc3n2CC(=O)NC2CCCC2)cc1,98,27,0
Cc1cccc2c(C(=O)NC3CCN(Cc4ccccc4)CC3)cc(-c3cccnc3)nc12,81,10,12
Cc1ccccc1OCC(O)CNC1CCC(NCC(O)COc2ccccc2C)CC1 (centres undefined),98,24,96

Structure (SMILES),Inhibition [1] [%],Inhibition [2] [%],Inhibition [3] [%]
CC(Cc1ccc(NC(=O)COc2ccc(CC(C)NCCc3cccc(Cl)c3)cc2)cc1)NCCc1cccc(Cl)c1 (centres undefined),100,98,100
Cc1nnc2c(NC(=O)NC3CCCC3)cc3cc(-c4ccc(CN(C)C)cc4)ccc3n12,100,37,100
COc1ccc(NC(=O)Nc2cccc(-c3ccncc3)c2)cc1N1CCN(C)CC1,98,57,9
Cc1noc(C)c1-c1cccc(CNCc2cccc(-c3cccc(-c4nc5ccccc5[nH]4)c3)c2)c1.O=C(O)C(F)(F)F,100,54,22
CCOC(=O)c1cn(CC)c2cc(N(C)CCc3ccc(OC)c(OC)c3)c(F)cc2c1=O.Cl,92,96,9
O=C(O)C(F)(F)F.O=S(=O)(/C=C/c1ccccc1)N(Cc1ccc(-c2ccc(CNCCc3ccccc3)cc2)cc1)CC1CCCCN1 (centres undefined),100,96,99
Cc1ccoc1C(=O)Nc1cccc(-c2cccc(-c3nc4ccccc4[nH]3)c2)c1,85,20,43
Fc1ccc(C=NN=c2cc[nH]c3ccccc23)cc1,100,100,21
CCNc1cc(C(=O)N[C@@H](Cc2ccccc2)[C@H](O)CNC2(CC(C)C)CC2)cc(N2CCCCS2(=O)=O)c1.Cl,87,29,0
CCCN1CCC(NCc2cn(C)nc2-c2ccc(Oc3ccccc3)cc2)CC1,88,44,34
COC(=O)c1c(C#N)c(OC)cc(O)c1CSC[C@@H](CN1CCCCC1)Nc1nc(-c2ccc([N+](=O)[O-])cc2)cs1,100,77,8
Cc1ccc2c(=NN=CC=Cc3ccccc3)cc(C)[nH]c2c1,92,13,3
CCCCCCn1c(Sc2ccc(C#N)c([N+](=O)[O-])c2)nnc1-c1ccc(Cl)cc1,93,48,23
CCN(C)c1cc(C(=O)N[C@@H](Cc2ccccc2)[C@H](O)CNC(C)(C)c2cccc(OC)c2)cc(N2CCCC2=O)c1,100,81,0
CCCNS(=O)(=O)c1ccc(NC(=O)C(C)Oc2ccc([N+](=O)[O-])cc2)cc1 (centres undefined),100,37,3
Cl.Ic1cc(Nc2ncnc3ccsc23)ccc1OCc1ccccc1,100,81,22
